AmpC detergent: inhibitors of E. coli AmpC beta-lactamase with detergent. AmpC hydrolysis of nitrocefin, absorbance 480 nm, 0.01% Triton. P00811. 370,000 tested, 0.041% active. Potency, µM (series often up to 114 µM), actives largely listed as inhibitors; further: nearly all actives have a fitted effect of over 25% in size
Target sequence (P00811 whole entry, looked up): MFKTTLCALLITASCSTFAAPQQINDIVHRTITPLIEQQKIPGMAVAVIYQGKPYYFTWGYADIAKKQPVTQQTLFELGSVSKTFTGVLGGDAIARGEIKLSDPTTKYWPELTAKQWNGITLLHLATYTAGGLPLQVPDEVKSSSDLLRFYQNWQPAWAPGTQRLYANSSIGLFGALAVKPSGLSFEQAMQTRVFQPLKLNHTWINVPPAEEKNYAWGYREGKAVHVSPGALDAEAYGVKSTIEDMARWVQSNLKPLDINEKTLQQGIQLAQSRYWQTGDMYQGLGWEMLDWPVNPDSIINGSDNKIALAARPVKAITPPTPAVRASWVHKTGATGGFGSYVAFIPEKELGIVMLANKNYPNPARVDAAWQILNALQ
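AmpC (5.3 nM in the dispensed reagent) in 20 mM phosphate pH 7.0 with 0.01% (detergent screen) or 0.0001% Triton X-100 was preincubated with compounds for 15 min at room temperature. Nitrocefin was then added from an 800 uM solution, and hydrolysis was followed at 480 nm.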
AmpC inh no detg: blocks E. coli AmpC beta-lactamase in detergent-free assay | 330,000 tested, 0.52% active | Potency, µM (top dose mostly 57.1 µM), actives largely listed as inhibitors | P00811 | AmpC nitrocefin hydrolysis, absorbance 480 nm, 0.0001% Triton; further: nearly all actives have a fitted effect of over 20% in size
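AmpC (5.3 nM in the dispensed reagent) in 20 mM phosphate pH 7.0 with 0.01% (detergent screen) or 0.0001% Triton X-100 was preincubated with compounds for 15 min at room temperature. Nitrocefin was then added from an 800 uM solution, and hydrolysis was followed at 480 nm.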
AMA1-RON2 inh: AMA1-RON2 (P. falciparum) interaction inhibition; 360,000 tested, 0.2% active; AID 720542; Potency, µM (series often up to 58.2 µM), most hits filed as inhibitors; AlphaScreen AMA1-biotinylated RON2 peptide binding; further: nearly all actives have a fitted effect of over 45% in size
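AMA1 (3D7) with his tag at 25 nM final met compounds first, then biotinylated RON2 peptide at 25 nM; detection used donor plus acceptor beads, 10 µg/mL apiece, read by AlphaScreen after 30 min at room temperature.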
RE007 growth inh: less growth of the S. pombe RE007 Vpr strain | S. pombe RE007 Vpr strain, BacTiter-Glo ATP luminescence, 24 h | Potency, µM (series often up to 92.2 µM), actives largely listed as inhibitors | 360,000 tested, 0.21% active | AID 651644; active means well fitted falling curve with a large enough effect; inconclusive means small, poorly fitted or top-dose-only effect; inactive means no such curve, though single readings can be large or run the other way; further: nearly all actives have a fitted effect of over 50% in size
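Fission yeast strain RE007, carrying one chromosomally integrated HIV-1 vpr copy, was seeded at OD 0.01 in PMG+AL medium with 23 nL pinned compound. After 24 h at 30 °C and 99% humidity, viability was read by BacTiter-Glo luminescence.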
Sm TGR block: S. mansoni TGR enzyme inhibition. purified TGR, DTNB reduction, TNB absorbance 405 nm. Potency, µM (doses to about 114 µM), hits mostly inhibitors. Q962Y6. 360,000 tested, 3% active; further: nearly all actives have a fitted effect of over 60% in size
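TGR 20 nM + NADPH 100 uM (dispensed conc.), cpd preinc 15 min RT; start with NADPH (500 uM addition) then DTNB (15 mM addition). Kinetic TNB absorbance, 405 nm filter. Four-parameter Hill fit across titration.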
Each line names hits and unclear results; the compound was inactive in the other large screens. Most compounds without a hit are left out; they make up all but 3.2% or so of the library. Unless noted, the call rests on the fitted dose curve; in most records, active means well fitted curve in the direction sought with a large enough effect; inconclusive means small, poorly fitted or top-dose-only effect, or another doubt; inactive means no such curve, though single readings can be large; an effect the other way counts as inactive or inconclusive.

Cc1ccc(-c2ccc(NC(=O)C3C4C=CC(C4)C3C(=O)O)cc2)o1 (centres undefined)	RE007 growth inh inconclusive, Sm TGR block 44.7µM
COC(=O)C(Cc1ccccc1)NC(=O)C(CC(C)C)NC(=O)OC(C)(C)C (centres undefined)	AmpC detergent inconclusive
S=C(Nc1cccnc1)Nc1ccccc1Br	Sm TGR block 6.3µM
CCSc1ccc([C@@H]2[C@@H]3C(=O)N(CC)C(=O)[C@@H]3[C@]3(C(=O)OC)CCCN23)cc1	AmpC detergent inconclusive, Sm TGR block 35.5µM
Cc1cccc(-c2nc3scc(CCNS(=O)(=O)c4ccc(Oc5ccccc5)cc4)n3n2)c1	none (no result: AmpC inh no detg, AMA1-RON2 inh, RE007 growth inh)
COc1cccc(/C=N/NC(=S)Nc2cccc(S(=O)(=O)N(C)C)c2)c1	none
O=C(NCc1ccco1)C1CCCCC1	none (no result: Sm TGR block)
Cc1[nH]n(-c2ncc(-c3ccc(Cl)cc3)s2)c(=O)c1C(c1ccc(Cl)cc1)C(C#N)C#N (centres undefined)	AmpC inh no detg 39.8µM, Sm TGR block inconclusive
O=C(NC(=S)NC1CCCCC1)c1ccc(F)cc1	RE007 growth inh inconclusive, Sm TGR block 28.2µM
COc1ccc(C(NC(=O)/C=C/c2ccco2)c2ccc(OC)c(OC)c2)cc1 (centres undefined)	Sm TGR block 25.1µM
Cc1occc1-c1nnc(SCC(=O)c2ccc(Cl)cc2)n1C	Sm TGR block 39.8µM
O=C(CCN1CCCCC1)c1ccc2c(c1)OCCO2	none
Cc1ccc(CNC(=O)c2cc(=O)c3cc(C)cc(C)c3o2)cc1	none (no result: AmpC inh no detg, AMA1-RON2 inh, RE007 growth inh)
O=C(C=Cc1ccccc1F)c1ccccc1	RE007 growth inh inconclusive (no result: AmpC detergent, AmpC inh no detg, Sm TGR block)
COc1ccc(C(=O)NC(=S)NCc2ccco2)cc1Br	Sm TGR block 50.1µM
COc1ccc(-c2cc(C(=O)NCc3ccco3)c3ccccc3n2)cc1	AmpC detergent inconclusive, Sm TGR block 39.8µM
Cc1occc1-c1nnc(SCC(=O)c2c[nH]c3ccccc23)n1C	Sm TGR block 17.8µM
CCOC(=O)Cn1c(=O)oc2cc(S(=O)(=O)N3CCN(c4cccc(C)c4C)CC3)ccc21	none (no result: AmpC inh no detg, AMA1-RON2 inh, RE007 growth inh)
COc1ccc(C(=O)NC(=S)NC(C)C)cc1Br	Sm TGR block 15.8µM
O=C(CCl)N1CCCC1c1ccc2c(c1)OCCO2 (centres undefined)	Sm TGR block 3.55µM
O=C(CCN1CCC(c2ccccc2)C1)c1ccc2c(c1)OCCO2 (centres undefined)	RE007 growth inh inconclusive, Sm TGR block 0.1µM
CC[N+](CC)(CC)CCCCOc1ccc2c(c1)C(=O)c1cc(OCCCC[N+](CC)(CC)CC)ccc1-2	Sm TGR block 20µM
CCNC(=S)NNC(=O)c1cc(-c2cccc(C)c2)nc2ccccc12	RE007 growth inh inconclusive
CC(C)N1C(=O)CC(Nc2ccc(N3CCOCC3)cc2)C1=O (centres undefined)	Sm TGR block 35.5µM
CC(=O)c1ccc(N2CCN(C(=O)C3CCN(S(=O)(=O)c4ccc(Br)s4)CC3)CC2)cc1	none (no result: AmpC inh no detg, AMA1-RON2 inh, RE007 growth inh)
COc1ccc(OC)c(CCNC(=O)C(C)n2c(C)c3cnn(-c4ccccc4)c(=O)c3c2C)c1 (centres undefined)	none (no result: AmpC inh no detg, AMA1-RON2 inh, RE007 growth inh)
CCCCn1nnc(NC(=S)NC(=O)c2ccc(OCC)c([N+](=O)[O-])c2)n1	Sm TGR block 39.8µM
CC(=O)c1cccc(NC(=S)NCc2ccco2)c1	Sm TGR block inconclusive
NNc1ccc2nncn2n1	Sm TGR block 35.5µM
COCC(C)n1c(COc2ccccc2F)nnc1SCC(=O)Nc1oc(C)c2c(C)n[nH]c(=O)c12 (centres undefined)	Sm TGR block 25.1µM
O=C(NCc1ccccc1F)C1CCCN(S(=O)(=O)c2ccc(-n3cnnn3)cc2)C1 (centres undefined)	AmpC detergent inconclusive
Cc1occc1-c1nnc(SCC(=O)N(C)c2ccccc2)n1C	AmpC detergent inconclusive
COC(=O)c1ccc(C2CC(=O)Nc3c2c(C)nn3-c2nc(C)cc(C)n2)cc1 (centres undefined)	none (no result: AmpC inh no detg, AMA1-RON2 inh, RE007 growth inh)
CCC(=O)N1CCc2cc(Br)cc(S(=O)(=O)CCC(=O)NCc3ccc(F)cc3)c21	none (no result: AmpC inh no detg, AMA1-RON2 inh, RE007 growth inh)
N#Cc1c(N)nc(SCC(=O)OCc2ccccc2)c(C#N)c1-c1ccco1	AmpC detergent inconclusive
COc1cc(NC(=S)Nc2cccnc2)cc(OC)c1OC	Sm TGR block 32µM
Cc1nn(-c2ccccc2)c2nc(C3CC3)cc(C(=O)Nc3ccccc3F)c12	none (no result: AmpC inh no detg, AMA1-RON2 inh, RE007 growth inh)
CCOC(=O)C1CCCN(c2c(N3CCC(N4CCCCC4)CC3)c(=O)c2=O)C1 (centres undefined)	Sm TGR block 89.1µM
CC(C)N1C(=O)CC(Nc2cccc3cccc(N)c23)C1=O (centres undefined)	Sm TGR block inconclusive
C#CCOCCOCCOCCNc1nc(N2CCN(C(=O)CCCCCCCCCCNC(=O)[C@H]([C@@H](C)CC)n3cc(CCCCN=C(N)N)nn3)CC2)nc(N2CCN(C(=O)CCCCCCCCCCNC(=O)[C@H]([C@@H](C)CC)n3cc(CCCCN=C(N)N)nn3)CC2)n1	Sm TGR block 39.8µM (no result: AMA1-RON2 inh, RE007 growth inh)
COc1ccc(Cn2c(CNS(=O)(=O)c3ccc(C)c(C)c3)nc3cccnc32)cc1	none (no result: AmpC inh no detg, AMA1-RON2 inh, RE007 growth inh)

Bioassay records: PubChem, National Center for Advancing Translational Sciences (NCATS)
